Key:
Assay in all cases: DAPPL (digital affinity profiling via proximity ligation, sequencing); 10 mM Tris-HCl pH 7.5, 50 mM NaCl, 1 mM DTT, 4% glycerol, room temperature, 30 min; GST-TFs on glutathione beads, 16-mer random dsDNA library, 0.1% formaldehyde crosslink after washing; high values mean tight binding
[1] = biological target: T1, FEV (Homo sapiens, UniProt Q99581 1-238); conditions: protein: recombinant; tags: N-terminal GST; dsDNA, one strand shown
T1 sequence: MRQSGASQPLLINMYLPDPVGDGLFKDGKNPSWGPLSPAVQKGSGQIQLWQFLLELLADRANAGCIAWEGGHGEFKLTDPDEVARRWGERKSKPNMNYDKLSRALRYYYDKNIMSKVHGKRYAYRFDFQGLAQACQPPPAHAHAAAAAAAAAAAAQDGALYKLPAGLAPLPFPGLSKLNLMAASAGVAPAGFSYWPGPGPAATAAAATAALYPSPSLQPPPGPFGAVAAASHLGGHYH
Procedure, shortened: (§1)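 Human transcription factors carrying a GST fusion were produced in yeast, bound to glutathione beads, tagged with DNA barcodes and pooled together with a tag-only sample. Each pool was held with 200 nmole of a random double-stranded 16-mer DNA library in Tris/NaCl/DTT/glycerol buffer for 30 min at room temperature, then washed, crosslinked in 0.1% formaldehyde, proximity-ligated with BsaI/T4 ligase (1 h, 37 °C), PCR-amplified and sequenced on an Illumina NextSeq500. Binding signal is the read frequency of each hexamer for a given factor divided by its frequency in the tag-only sample.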

[2] = biological target: ETV5 (Homo sapiens, UniProt P41161 1-510); conditions: protein: recombinant; tags: N-terminal GST; dsDNA, one strand shown
Sequence of ETV5 (P41161 whole entry): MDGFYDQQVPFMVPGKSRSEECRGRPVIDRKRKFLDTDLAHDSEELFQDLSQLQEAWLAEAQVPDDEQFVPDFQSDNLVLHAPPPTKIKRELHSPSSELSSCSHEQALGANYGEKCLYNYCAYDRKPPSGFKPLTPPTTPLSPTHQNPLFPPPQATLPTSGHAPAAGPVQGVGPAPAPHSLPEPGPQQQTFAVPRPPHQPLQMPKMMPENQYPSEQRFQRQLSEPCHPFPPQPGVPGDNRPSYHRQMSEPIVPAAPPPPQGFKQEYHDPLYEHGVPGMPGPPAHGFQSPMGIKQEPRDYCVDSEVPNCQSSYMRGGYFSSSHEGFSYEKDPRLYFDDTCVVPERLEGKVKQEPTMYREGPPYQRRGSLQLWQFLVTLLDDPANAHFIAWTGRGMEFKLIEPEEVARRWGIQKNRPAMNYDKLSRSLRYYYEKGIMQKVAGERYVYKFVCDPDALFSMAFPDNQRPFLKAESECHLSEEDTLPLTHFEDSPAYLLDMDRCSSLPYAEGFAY
Procedure, shortened: as §1

[3] = biological target: HSF1 (Homo sapiens, UniProt Q00613 1-529); conditions: protein: recombinant; tags: N-terminal GST; chain copies: 3; dsDNA, one strand shown
Sequence of HSF1 (Q00613 whole entry): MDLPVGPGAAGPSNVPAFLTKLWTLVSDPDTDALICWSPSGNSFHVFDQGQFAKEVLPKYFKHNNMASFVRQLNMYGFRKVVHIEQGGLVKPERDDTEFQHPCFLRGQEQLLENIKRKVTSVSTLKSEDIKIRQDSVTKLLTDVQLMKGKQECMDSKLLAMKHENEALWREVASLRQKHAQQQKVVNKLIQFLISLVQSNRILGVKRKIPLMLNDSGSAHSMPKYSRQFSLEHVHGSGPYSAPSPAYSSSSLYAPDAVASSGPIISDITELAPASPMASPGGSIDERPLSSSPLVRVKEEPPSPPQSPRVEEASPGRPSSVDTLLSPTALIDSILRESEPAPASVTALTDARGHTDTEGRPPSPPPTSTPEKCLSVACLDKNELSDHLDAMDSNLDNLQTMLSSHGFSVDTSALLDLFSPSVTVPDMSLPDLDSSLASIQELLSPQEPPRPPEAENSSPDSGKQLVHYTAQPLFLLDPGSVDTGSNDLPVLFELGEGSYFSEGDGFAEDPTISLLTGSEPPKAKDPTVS
Procedure, shortened: as §1

[4] = biological target: T2, SPIC (Homo sapiens, UniProt Q8N5J4 1-248); conditions: protein: recombinant; tags: N-terminal GST; dsDNA, one strand shown
T2 sequence: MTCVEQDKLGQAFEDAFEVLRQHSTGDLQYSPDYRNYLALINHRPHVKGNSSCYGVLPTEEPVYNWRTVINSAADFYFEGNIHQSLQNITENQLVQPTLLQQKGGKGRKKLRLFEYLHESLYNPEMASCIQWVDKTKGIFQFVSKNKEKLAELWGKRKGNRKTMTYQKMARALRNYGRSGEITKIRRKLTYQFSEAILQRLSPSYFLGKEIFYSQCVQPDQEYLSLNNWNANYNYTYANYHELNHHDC
Procedure, shortened: as §1

[5] = biological target: ELF4 (Homo sapiens, UniProt Q99607 1-663); conditions: protein: recombinant; tags: N-terminal GST; dsDNA, one strand shown
Sequence of ELF4 (Q99607 whole entry): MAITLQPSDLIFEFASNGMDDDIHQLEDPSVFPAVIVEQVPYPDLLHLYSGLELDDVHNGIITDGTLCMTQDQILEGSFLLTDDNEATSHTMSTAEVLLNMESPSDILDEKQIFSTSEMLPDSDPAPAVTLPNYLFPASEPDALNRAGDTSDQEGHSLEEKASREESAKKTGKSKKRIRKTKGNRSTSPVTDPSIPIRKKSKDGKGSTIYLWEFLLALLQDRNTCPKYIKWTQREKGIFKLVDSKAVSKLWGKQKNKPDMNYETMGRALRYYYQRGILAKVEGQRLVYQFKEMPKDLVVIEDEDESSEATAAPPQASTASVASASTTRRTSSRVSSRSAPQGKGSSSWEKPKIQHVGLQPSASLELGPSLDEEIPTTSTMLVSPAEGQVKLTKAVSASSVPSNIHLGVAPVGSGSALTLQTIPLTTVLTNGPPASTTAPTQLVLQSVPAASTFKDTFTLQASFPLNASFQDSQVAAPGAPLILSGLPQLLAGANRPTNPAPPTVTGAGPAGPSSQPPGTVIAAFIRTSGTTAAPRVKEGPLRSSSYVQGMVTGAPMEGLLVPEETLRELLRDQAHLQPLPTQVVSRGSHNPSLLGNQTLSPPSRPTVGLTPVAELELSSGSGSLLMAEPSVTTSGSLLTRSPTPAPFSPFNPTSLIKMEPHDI
Procedure, shortened: as §1

[6] = biological target: T3, ELK4 (Homo sapiens, UniProt P28324-2 1-405); conditions: protein: recombinant; tags: N-terminal GST; dsDNA, one strand shown
T3 sequence: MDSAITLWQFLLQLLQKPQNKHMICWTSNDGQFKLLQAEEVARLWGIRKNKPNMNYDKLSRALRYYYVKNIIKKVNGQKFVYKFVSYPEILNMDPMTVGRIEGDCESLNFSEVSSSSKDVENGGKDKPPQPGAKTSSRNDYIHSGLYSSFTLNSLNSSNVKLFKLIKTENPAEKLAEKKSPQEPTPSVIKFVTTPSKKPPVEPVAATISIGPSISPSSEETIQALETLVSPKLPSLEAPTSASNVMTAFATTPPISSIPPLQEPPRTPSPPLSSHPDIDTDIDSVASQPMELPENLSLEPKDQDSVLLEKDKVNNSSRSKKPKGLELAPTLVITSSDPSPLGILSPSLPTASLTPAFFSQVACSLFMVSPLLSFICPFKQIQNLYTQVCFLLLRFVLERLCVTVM
Procedure, shortened: as §1

[7] = biological target: T4, ETV2 (Homo sapiens, UniProt O00321 1-342); conditions: protein: recombinant; tags: N-terminal GST; dsDNA, one strand shown
T4 sequence: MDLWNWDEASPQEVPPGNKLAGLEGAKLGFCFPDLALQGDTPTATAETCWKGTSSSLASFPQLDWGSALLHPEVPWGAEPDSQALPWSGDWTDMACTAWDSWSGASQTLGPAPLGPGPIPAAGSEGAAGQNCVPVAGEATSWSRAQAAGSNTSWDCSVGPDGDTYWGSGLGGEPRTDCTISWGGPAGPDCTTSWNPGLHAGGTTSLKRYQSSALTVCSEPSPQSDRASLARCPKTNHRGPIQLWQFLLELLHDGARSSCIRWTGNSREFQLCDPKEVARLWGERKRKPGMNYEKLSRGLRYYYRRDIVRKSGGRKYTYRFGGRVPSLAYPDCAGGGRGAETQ
Procedure, shortened: as §1

[8] = biological target: T5, ELF3 (Homo sapiens, UniProt P78545 1-371); conditions: protein: recombinant; tags: N-terminal GST; dsDNA, one strand shown
T5 sequence: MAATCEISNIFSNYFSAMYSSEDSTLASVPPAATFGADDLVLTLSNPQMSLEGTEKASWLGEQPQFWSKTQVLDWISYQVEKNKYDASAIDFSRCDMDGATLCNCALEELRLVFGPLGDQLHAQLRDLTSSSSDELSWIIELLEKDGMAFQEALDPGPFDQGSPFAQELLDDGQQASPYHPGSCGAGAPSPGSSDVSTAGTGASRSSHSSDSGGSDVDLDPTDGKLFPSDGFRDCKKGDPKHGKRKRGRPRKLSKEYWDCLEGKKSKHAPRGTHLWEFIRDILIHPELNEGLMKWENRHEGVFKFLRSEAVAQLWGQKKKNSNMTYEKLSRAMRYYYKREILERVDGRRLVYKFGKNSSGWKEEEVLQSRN
Procedure, shortened: as §1

[9] = biological target: CRX (Homo sapiens, UniProt O43186 1-299); conditions: protein: recombinant; tags: N-terminal GST; dsDNA, one strand shown
Sequence of CRX (O43186 whole entry): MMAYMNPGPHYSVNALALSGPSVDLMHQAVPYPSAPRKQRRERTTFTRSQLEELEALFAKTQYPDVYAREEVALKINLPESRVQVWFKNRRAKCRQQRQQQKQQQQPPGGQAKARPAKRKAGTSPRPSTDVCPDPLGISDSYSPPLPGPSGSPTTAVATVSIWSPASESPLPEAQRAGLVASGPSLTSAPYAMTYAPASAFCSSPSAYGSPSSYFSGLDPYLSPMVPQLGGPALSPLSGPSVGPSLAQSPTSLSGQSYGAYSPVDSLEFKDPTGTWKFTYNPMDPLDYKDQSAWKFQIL
Procedure, shortened: as §1

[10] = biological target: ETV1 (Homo sapiens, UniProt P50549 1-477); conditions: protein: recombinant; tags: N-terminal GST; dsDNA, one strand shown
Sequence of ETV1 (P50549 whole entry): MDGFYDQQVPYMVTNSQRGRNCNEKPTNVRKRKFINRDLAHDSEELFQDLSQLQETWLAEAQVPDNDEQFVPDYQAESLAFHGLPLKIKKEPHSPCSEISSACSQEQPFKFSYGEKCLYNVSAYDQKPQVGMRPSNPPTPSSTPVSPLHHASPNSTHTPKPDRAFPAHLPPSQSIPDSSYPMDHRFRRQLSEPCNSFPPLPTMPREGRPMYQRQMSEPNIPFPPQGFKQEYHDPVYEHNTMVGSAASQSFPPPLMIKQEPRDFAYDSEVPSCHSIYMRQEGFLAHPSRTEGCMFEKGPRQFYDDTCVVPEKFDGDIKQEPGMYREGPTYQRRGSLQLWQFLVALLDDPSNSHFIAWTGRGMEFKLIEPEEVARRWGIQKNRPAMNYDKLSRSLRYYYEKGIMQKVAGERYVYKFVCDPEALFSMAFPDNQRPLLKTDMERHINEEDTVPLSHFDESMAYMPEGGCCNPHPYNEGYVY
Procedure, shortened: as §1

[11] = biological target: T6, ERF (Homo sapiens, UniProt P50548 1-548); conditions: protein: recombinant; tags: N-terminal GST; dsDNA, one strand shown
T6 sequence: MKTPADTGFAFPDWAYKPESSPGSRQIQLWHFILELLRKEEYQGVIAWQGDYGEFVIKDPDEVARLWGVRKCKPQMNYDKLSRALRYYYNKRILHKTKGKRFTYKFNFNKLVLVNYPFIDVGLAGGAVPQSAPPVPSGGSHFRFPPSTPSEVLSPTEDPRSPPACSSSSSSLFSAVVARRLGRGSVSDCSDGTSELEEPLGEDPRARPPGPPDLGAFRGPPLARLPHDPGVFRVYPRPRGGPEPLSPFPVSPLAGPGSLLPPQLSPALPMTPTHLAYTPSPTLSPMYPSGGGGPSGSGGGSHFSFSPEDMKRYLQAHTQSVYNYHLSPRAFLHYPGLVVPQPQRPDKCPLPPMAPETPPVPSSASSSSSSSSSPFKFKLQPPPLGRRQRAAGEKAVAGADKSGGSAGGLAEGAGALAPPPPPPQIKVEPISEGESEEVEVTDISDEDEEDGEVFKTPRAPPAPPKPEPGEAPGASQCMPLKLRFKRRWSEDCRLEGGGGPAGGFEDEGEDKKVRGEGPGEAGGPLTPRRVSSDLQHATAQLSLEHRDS
Procedure, shortened: as §1

[12] = biological target: T7, ETV3L (Homo sapiens, UniProt Q6ZN32 1-361); conditions: protein: recombinant; tags: N-terminal GST; dsDNA, one strand shown
T7 sequence: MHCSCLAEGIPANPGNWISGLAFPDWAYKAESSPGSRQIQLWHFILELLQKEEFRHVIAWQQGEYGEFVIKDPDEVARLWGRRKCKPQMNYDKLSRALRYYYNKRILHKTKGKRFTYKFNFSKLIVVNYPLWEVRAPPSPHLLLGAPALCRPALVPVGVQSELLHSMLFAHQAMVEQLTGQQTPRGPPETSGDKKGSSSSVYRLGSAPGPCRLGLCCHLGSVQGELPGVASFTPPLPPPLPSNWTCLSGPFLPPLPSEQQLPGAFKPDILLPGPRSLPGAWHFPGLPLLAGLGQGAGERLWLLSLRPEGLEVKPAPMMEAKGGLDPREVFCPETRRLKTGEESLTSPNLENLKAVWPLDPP
Procedure, shortened: as §1

[13] = biological target: T8, ETS2 (Homo sapiens, UniProt P15036 1-469); conditions: protein: recombinant; tags: N-terminal GST; dsDNA, one strand shown
T8 sequence: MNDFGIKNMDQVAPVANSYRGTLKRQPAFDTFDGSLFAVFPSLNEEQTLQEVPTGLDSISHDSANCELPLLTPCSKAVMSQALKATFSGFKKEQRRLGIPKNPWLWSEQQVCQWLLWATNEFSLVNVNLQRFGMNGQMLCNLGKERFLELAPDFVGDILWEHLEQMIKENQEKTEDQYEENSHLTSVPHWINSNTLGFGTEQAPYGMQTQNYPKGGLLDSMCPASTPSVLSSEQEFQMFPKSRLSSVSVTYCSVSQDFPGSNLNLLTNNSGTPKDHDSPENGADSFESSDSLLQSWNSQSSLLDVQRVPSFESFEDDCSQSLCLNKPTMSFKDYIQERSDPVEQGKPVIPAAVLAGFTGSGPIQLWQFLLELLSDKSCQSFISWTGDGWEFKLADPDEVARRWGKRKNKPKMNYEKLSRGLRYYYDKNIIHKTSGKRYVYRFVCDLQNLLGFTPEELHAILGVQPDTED
Procedure, shortened: as §1

[14] = biological target: T9, SPDEF (Homo sapiens, UniProt O95238 1-335); conditions: protein: recombinant; tags: N-terminal GST; dsDNA, one strand shown
T9 sequence: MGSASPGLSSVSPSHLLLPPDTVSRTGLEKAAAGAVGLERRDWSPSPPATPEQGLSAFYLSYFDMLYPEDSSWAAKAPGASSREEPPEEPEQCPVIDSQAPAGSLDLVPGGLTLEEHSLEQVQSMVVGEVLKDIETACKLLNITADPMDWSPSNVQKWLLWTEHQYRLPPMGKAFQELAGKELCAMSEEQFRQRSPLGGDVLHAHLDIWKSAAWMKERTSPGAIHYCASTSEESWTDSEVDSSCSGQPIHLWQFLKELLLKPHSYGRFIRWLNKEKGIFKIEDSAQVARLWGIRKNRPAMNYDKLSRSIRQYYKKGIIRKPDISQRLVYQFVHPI
Procedure, shortened: as §1

[15] = biological target: T10, ETV7 (Homo sapiens, UniProt Q9Y603 1-341); conditions: protein: recombinant; tags: N-terminal GST; dsDNA, one strand shown
T10 sequence: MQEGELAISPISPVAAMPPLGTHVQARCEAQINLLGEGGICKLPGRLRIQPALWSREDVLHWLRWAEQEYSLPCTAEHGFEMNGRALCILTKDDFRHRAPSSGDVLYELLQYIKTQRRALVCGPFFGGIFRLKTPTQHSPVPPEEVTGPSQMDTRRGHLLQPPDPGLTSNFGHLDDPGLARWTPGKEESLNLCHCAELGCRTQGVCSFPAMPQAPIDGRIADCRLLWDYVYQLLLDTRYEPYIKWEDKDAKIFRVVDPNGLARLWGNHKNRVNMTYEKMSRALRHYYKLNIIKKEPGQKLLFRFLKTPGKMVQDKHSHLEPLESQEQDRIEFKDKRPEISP
Procedure, shortened: as §1

[16] = biological target: T11, ELF5 (Homo sapiens, UniProt Q9UKW6-2 1-255); conditions: protein: recombinant; tags: N-terminal GST; dsDNA, one strand shown
T11 sequence: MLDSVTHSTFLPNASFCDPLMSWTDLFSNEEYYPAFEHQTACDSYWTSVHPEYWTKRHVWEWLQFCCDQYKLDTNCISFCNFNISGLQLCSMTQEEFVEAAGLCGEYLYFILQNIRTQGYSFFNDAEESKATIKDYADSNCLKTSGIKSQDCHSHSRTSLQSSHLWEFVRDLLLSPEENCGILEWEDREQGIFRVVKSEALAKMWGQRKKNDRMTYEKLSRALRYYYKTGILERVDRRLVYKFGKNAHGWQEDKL
Procedure, shortened: as §1

[17] = biological target: T12, ETV3 (Homo sapiens, UniProt P41162-2 1-143); conditions: protein: recombinant; tags: N-terminal GST; dsDNA, one strand shown
T12 sequence: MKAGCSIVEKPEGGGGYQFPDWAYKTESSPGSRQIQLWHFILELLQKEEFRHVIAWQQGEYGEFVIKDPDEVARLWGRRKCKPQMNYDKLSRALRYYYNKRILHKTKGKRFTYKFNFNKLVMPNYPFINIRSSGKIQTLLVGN
Procedure, shortened: as §1

[18] = biological target: ETV6 (Homo sapiens, UniProt P41212 1-452); conditions: protein: recombinant; tags: N-terminal GST; dsDNA, one strand shown
Sequence of ETV6 (P41212 whole entry): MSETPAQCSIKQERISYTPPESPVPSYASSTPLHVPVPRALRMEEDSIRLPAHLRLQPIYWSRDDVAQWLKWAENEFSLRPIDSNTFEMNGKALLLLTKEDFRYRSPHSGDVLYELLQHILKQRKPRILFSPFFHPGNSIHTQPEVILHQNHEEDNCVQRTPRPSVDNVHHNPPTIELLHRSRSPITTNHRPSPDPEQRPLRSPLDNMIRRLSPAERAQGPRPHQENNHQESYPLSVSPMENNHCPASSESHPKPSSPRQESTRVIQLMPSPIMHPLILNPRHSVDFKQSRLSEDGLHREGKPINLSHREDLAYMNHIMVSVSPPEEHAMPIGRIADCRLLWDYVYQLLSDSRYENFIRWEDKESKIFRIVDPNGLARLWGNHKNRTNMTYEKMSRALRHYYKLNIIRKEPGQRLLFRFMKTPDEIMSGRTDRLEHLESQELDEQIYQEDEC
Procedure, shortened: as §1

TCACGC
binding signal [1]: 1.18 fold enrichment (6-mer frequency, TF over GST control)
binding signal [2]: 1.15 fold enrichment (6-mer frequency, TF over GST control)
binding signal [3]: 1.08 fold enrichment (6-mer frequency, TF over GST control)
binding signal [4]: 1.25 fold enrichment (6-mer frequency, TF over GST control)
binding signal [5]: 1.16 fold enrichment (6-mer frequency, TF over GST control)
binding signal [6]: 1.34 fold enrichment (6-mer frequency, TF over GST control)
binding signal [7]: 1.26 fold enrichment (6-mer frequency, TF over GST control)
binding signal [8]: 1.35 fold enrichment (6-mer frequency, TF over GST control)
binding signal [9]: 1.02 fold enrichment (6-mer frequency, TF over GST control)
binding signal [10]: 1.13 fold enrichment (6-mer frequency, TF over GST control)
binding signal [11]: 1.26 fold enrichment (6-mer frequency, TF over GST control)
binding signal [12]: 1.2 fold enrichment (6-mer frequency, TF over GST control)
binding signal [13]: 1.11 fold enrichment (6-mer frequency, TF over GST control)
binding signal [14]: 1.12 fold enrichment (6-mer frequency, TF over GST control)
binding signal [15]: 1.16 fold enrichment (6-mer frequency, TF over GST control)
binding signal [16]: 1.15 fold enrichment (6-mer frequency, TF over GST control)
binding signal [17]: 1.07 fold enrichment (6-mer frequency, TF over GST control)
binding signal [18]: 1.15 fold enrichment (6-mer frequency, TF over GST control)

Reference: paper PMC7862700, “An all-to-all approach to the identification of sequence-specific readers for epigenetic DNA modifications on cytosine”
